PubChem BioAssay AID777 (Sanford-Burnham Center for Chemical Genomics, 2007)
Out of some 96,000 compounds screened, about 19,000 (20%) were called active.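 How the source made its calls: active means blocking of liver enzyme CYP2C9 beyond about 50% at 5 µM (limit read from the data); inactive means the rest.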 These entries were drawn from the full list.

molecular target: Cytochrome P450 2C9 (Homo sapiens) (UniProt P11712); assay: blockers of cytochrome P450 2C9 activity – biochemical, luminescence, ADME assay, primary screen (AID 777); details: CYP2C9 Supersomes, luciferin-H conversion, at 5 µM, active compounds read high
Sequence (P11712 whole entry, looked up): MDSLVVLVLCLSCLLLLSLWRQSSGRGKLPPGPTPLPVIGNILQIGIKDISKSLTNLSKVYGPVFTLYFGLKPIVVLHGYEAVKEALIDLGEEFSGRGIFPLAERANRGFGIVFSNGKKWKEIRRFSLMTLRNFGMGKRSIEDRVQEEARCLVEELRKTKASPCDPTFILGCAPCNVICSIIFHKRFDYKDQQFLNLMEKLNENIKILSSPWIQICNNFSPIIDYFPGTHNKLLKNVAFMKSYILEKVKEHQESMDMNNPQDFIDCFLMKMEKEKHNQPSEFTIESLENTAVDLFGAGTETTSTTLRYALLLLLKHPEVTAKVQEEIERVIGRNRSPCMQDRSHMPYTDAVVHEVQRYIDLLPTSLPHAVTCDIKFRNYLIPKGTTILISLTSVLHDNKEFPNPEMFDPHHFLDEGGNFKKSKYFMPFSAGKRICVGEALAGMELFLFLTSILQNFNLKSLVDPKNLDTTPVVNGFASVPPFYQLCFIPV

inhibition, active:
Fc1ccc2[nH]c3c(N4CCN(Cc5ccc6c(c5)OCO6)CC4)ncnc3c2c1 81.2%, Cc1cc(C(=O)OCC(=O)Nc2ccc(F)c(F)c2)c(C)o1 61.2%, CCN1CCN(c2c(Cl)cccc2NC(=O)c2ccc(Br)o2)CC1 64.7%, CCC(c1nnnn1Cc1ccccc1)N(Cc1cc2cc(OC)ccc2[nH]c1=O)CC1CCCO1 (stereo not drawn) 66.2%, O=C(Nc1cnn(Cc2ccc(Cl)cc2)c1)C1CCCC1 56.1%, Cc1ccc(N(Cc2ccc(C(=O)Nc3ccccc3C(=O)NCc3ccco3)cc2)S(C)(=O)=O)cc1C 72%, CN(C)Cc1ccccc1C1(O)c2ccccc2CSc2ccccc21 (stereo not drawn) 51%, COc1ccc(S(=O)(=O)Nc2ccc3oc(C)c(C(C)=O)c3c2)cc1 67.2%, O=C(CCN1c2ccccc2Sc2ccccc21)Nc1ccccc1 95.4%, CCC(=O)NC(Nc1nc2ccc(C)cc2s1)(C(=O)OC)C(F)(F)F (stereo not drawn) 97%, Cc1nc(SCC(=O)N2CC(=O)Nc3ccccc32)c2c(C)c(C)sc2n1 55.2%, COc1ccc(-c2n[nH]c(C)c2-c2ccc(OC)c(OC)c2)c(O)c1 98.8%, CCCCn1ccnc1C(=O)c1cccc(S(=O)(=O)N2c3ccccc3CC2C)c1 (stereo not drawn) 68.5%, Cc1noc(NS(=O)(=O)c2ccc(N/C=C/C(=O)c3ccccc3)cc2)c1C 93.9%, CSCc1cc(N(C)C)nc(SCc2ccc(Cl)cc2Cl)n1 56.7%, COc1ccc(S(=O)(=O)Nc2ccc(F)cc2)c(C)c1C 66.9%, COc1cc(-c2nn3c(-c4cccc(C)c4)nnc3s2)cc(OC)c1OC 74.1%, O=C(Nc1ccc(Cl)cc1)OCc1cc(-c2ccccc2)on1 64.4%, CO/N=C(/CS(=O)(=O)c1ccc(Br)cc1)c1ccc(OC)cc1 91.6%, c1ccc(CSc2nnc(-c3ccco3)c(-c3ccco3)n2)cc1 72.9%, Cc1cc(C)c2c(-n3cccc3)c(C(=O)NNS(=O)(=O)c3ccc(F)cc3)sc2n1 98.1%

inhibition, inactive:
CCCS(=O)(=O)N1CCN(C(=O)c2cccs2)CC1 7.2%, CC(C)(C)n1nc2c(c1NC(=O)c1ccc(S(=O)(=O)N3CCCC3)cc1)CS(=O)C2 (stereo not drawn) 4.2%, CCOc1cc(-c2noc(CCC(=O)N3CCOCC3)n2)ccc1OC -11.7%, COC(=O)C1C(=O)NCC1c1ccc(C)cc1 (stereo not drawn) 17.3%, O=C(Nc1cccc2ccccc12)N1CCN(Cc2ccc3c(c2)OCO3)CC1 38.9%, CCOC(=O)C1CCN(C(=O)Cc2c(C(=O)O)[nH]c3ccccc23)CC1 5.4%, COc1ccc(C2CC(=O)n3c(nc4ccccc43)S2)cc1OC (stereo not drawn) 14.4%, COC(=O)c1sccc1N/N=C(\C)c1ccc(F)c(Cl)c1 9.3%, O=C(/C(=N\O)n1cncn1)c1ccc(Br)cc1Br 34.9%, Cc1cccc(Nc2ccccc2C(=O)NCc2ccco2)c1C 27.2%, Cc1ccc(C)c(S(=O)(=O)n2cnc3ccccc32)c1 -14.6%, CCOC(=O)CSc1nnc(CNc2nc(-c3ccccc3)cs2)n1C -2.1%, Cc1cc(C(=O)COC(=O)c2cccs2)c(C)n1-c1c(C)n(C)n(-c2ccccc2)c1=O 15.4%, CCNc1nc(N)nc(-c2cc(Cl)ccc2OC)n1 -0.8%, COCCn1nnnc1C(c1ccccc1Cl)N1CCN(c2ccccc2OC)CC1 (stereo not drawn) 39.5%, O=C(NCC1CCCO1)c1ccc2ccccc2n1 (stereo not drawn) -36.5%, COc1ccc(CNC(=O)C2CCC(CNc3c(N4CCOCC4)c(=O)c3=O)CC2)cc1 (stereo not drawn) -7.6%, COc1ccc(Nc2nc(=O)[nH]nc2C)cc1 1.9%, O=C(NCCOc1ccccc1)c1ccccc1 -2.4%, CCC(c1nnnn1C1CCCC1)N(Cc1cccs1)Cc1cc2cccc(C)c2[nH]c1=O (stereo not drawn) -52.1%, COc1ccc(S(=O)(=O)N2CCOCC2)cc1C(=O)Nc1nc2ccccc2s1 -3.9%, Cc1cc(C)c(S(=O)(=O)NCCCN2CCOCC2)cc1Br -101%, Oc1ccc(-c2csc(Nc3cccnc3)n2)cc1 37.6%, Cc1ccc(NC(=O)c2ccc(CSc3ncnc4nc[nH]c34)cc2)c(C)c1 -76.5%, CC(C)(C)NC(=O)COc1ccc(CNc2ccc3[nH]c(=O)[nH]c3c2)cc1 31.4%, CCCCCCC(=O)Nc1nc(C)c(-c2csc(Nc3cccc(OC)c3)n2)s1 19.4%, COc1ccc(CN2CC(C(=O)NCCN3CCN(c4ccccc4F)CC3)CC2=O)cc1 (stereo not drawn) -10.3%, CC1=C(C(=O)Nc2ccc(Cl)cc2)C(c2ccco2)NC(=O)N1 (stereo not drawn) 0.4%, CCN(c1ccc2c(c1)OCO2)S(=O)(=O)c1cc(Br)cc2c1N(C(=O)C1CC1)CC2 33.6%, CCOc1cc(CNCCN(C)C)c(Cl)cc1OCC(=O)NCCc1ccccc1 22.3%, Cc1nc2ccccc2c2oc(C(=O)NCCCN3CCC(C)CC3)cc12 7.6%, Cc1c(Nc2cc(N3CCCC(C)C3)c3nonc3c2[N+](=O)[O-])c(=O)n(-c2ccccc2)n1C (stereo not drawn) 41.4%, COc1ccc2oc(=O)c(C(=O)N3CCCc4ccccc43)cc2c1 -44.4%, CS(=O)(=O)c1ccc2nc(NC(=O)C3C4C=CC(C4)C3C(=O)O)sc2c1 (stereo not drawn) -5.4%, O=S(=O)(N1CCOCC1)N1CCN(c2ccccc2F)CC1 17.2%, COc1ccccc1CNC(=O)c1ccc(SC)cc1OC -50.7%, Cc1ccc(-n2c(C)cc(/C=C(\C#N)C(=O)NCC3CCCO3)c2C)cc1 (stereo not drawn) 13.8%, COc1ccccc1-n1nnnc1S(=O)(=O)Cc1ccc(Cl)cc1 45.6%, CCCN(c1ccc(C(C)C)cc1)S(=O)(=O)c1c(C)[nH]c(=O)[nH]c1=O 21.6%, COc1ccc(-c2csc(N3CCN(Cc4ccc5c(c4)OCO5)CC3)n2)cc1 -14.4%, O=C(NCC1CCCO1)C(C(=O)c1ccccc1)n1cc(Cl)ccc1=O (stereo not drawn) -9.3%, CSc1nnc2c(n1)OC(c1cn(C)c3ccccc13)N(C(C)=O)c1ccccc1-2 (stereo not drawn) 1.6%, Cc1noc(C)c1S(=O)(=O)Nc1ccc(C(=O)O)cc1 1.8%, CCOC(=O)C1=C(O)CSC1=Nc1cccc(Cl)c1 9%, N=c1oc2ccccc2cc1C(=O)N/N=C/c1ccccc1 27.9%, CC(C)Cc1oc(C(=O)O)cc1CN -3.5%, Cc1nn(-c2ncc(C(F)(F)F)cc2Cl)c(=O)n1-c1ccccc1 -45.3%, O=c1[nH]c(-c2cccs2)nc2ccccc12 3.1%, Cc1nn(-c2ccccc2)c2[nH]c(C(F)(F)F)cc(=O)c12 46.9%, COc1ccc(CCNC(=O)C2CCN(c3nn4c(=O)cc(C)nc4s3)CC2)cc1OC -11.8%, CCOC(=O)c1c(-c2cccc(C)c2)csc1NC(=O)c1c(-c2ccccc2)noc1C 26.8%, Cc1cccc(NC(=O)Cn2cc(C(=O)c3ccco3)c3ccccc32)c1 27.3%, CC1CN(C(=O)CN2C(=O)NC(C)(c3ccccc3)C2=O)CC(C)O1 (stereo not drawn) -27.2%, Cc1cc(/C=C2/SC(=O)N(CC(=O)OC(C)C)C2=O)c(C)n1C 5.9%, S=c1[nH]nc(-c2ccc(Cl)cc2)n1CC1CCCO1 (stereo not drawn) 15.7%, CCC(=O)Nc1ccc2c(c1)nc(CCN1CCN(C)CC1)n2C 0.1%, O=C(COC(=O)c1ccc(S(=O)(=O)N2CCc3ccccc3C2)cc1)NC(=O)NCc1ccco1 10.9%, COc1cccc(OC)c1C(=O)Nc1nnc(C(C)C)s1 20.1%, Cc1c(NC(=O)c2coc(=O)c(Br)c2)c(=O)n(-c2ccccc2)n1C -1.3%, CN(C)c1ccc(CNC23CN4CN(CN(C4)C2)C3)cc1 -4.7%, CCN(c1ccccc1)S(=O)(=O)c1ccc(N)cc1 -137%, Cc1ccc(CNC(=O)C2CCCN2C(=O)NCc2ccccc2)cc1 (stereo not drawn) -10%, COc1ccc(S(=O)(=O)N2CCN(C(=O)c3cccs3)CC2)cc1OC -35.4%, CS(=O)(=O)N(CC(=O)N1CCN(c2ccc(F)cc2)CC1)C1CCCCC1 21.6%, CCCC(=O)C1=C(N(C)c2ccccc2)CC(C)(C)C(C(=O)OC)C1=O (stereo not drawn) 13.7%, CCN1CCN(C(=O)c2cc3cc4ccc(OC)cc4nc3s2)CC1 -5.1%, Cc1ccc(-c2csc(NC(=O)Cc3cccs3)n2)cc1C 26.9%, O=C(CSc1nc2c(cnn2-c2ccc(F)cc2)c(=O)[nH]1)N1CCCCCC1 1.3%, O=C(CC1Nc2ccccc2NC1=O)Nc1ccccc1 (stereo not drawn) 6.5%, c1ccc2[nH]c(NCCN3CCOCC3)nc2c1 -29.7%, CC/S(CC1CC1(Cl)Cl)=N\S(=O)(=O)c1ccc(C)cc1 (stereo not drawn) -9%, COC(=O)c1ccccc1Oc1c(F)c(F)nc(N2CCOCC2)c1F 45.2%, CCN1CCN(Cc2c(O)ccc3c(=O)c(-c4ccc(OC)c(OC)c4)c(C(F)(F)F)oc23)CC1 8.1%, Cc1ccc(S(=O)(=O)NCC(=O)N(CC(=O)NC(C)(C)C)Cc2cccs2)cc1 -0.5%, CCNC(=O)N1CCNC(=O)C1CC(=O)Nc1ccc(C(=O)OCC)cc1 (stereo not drawn) 1.1%, CN(C)c1cc(N)c2ccccc2n1 (tested in a mixture with another compound) -21.6%, Cc1nn(C)cc1C(=O)NNC(=S)Nc1ccc(Cl)cc1 18.7%
